In PubChem BioAssay AID651650 (Sanford-Burnham Center for Chemical Genomics, 2012):

The compounds below were run against Neuropilin-1 (Homo sapiens) (UniProt O14786) (assay: blockers of CendR peptide binding to NRP-1 – biochemical, FP and AlphaScreen panel, dose response (AID 651650)). Conditions: NRP-1 b1b2 / RPARPAR peptide binding, FP or AlphaScreen; run 1, at 100 µM (top of the series).
Sequence of Neuropilin-1 (Homo sapiens) (O14786 whole entry, looked up): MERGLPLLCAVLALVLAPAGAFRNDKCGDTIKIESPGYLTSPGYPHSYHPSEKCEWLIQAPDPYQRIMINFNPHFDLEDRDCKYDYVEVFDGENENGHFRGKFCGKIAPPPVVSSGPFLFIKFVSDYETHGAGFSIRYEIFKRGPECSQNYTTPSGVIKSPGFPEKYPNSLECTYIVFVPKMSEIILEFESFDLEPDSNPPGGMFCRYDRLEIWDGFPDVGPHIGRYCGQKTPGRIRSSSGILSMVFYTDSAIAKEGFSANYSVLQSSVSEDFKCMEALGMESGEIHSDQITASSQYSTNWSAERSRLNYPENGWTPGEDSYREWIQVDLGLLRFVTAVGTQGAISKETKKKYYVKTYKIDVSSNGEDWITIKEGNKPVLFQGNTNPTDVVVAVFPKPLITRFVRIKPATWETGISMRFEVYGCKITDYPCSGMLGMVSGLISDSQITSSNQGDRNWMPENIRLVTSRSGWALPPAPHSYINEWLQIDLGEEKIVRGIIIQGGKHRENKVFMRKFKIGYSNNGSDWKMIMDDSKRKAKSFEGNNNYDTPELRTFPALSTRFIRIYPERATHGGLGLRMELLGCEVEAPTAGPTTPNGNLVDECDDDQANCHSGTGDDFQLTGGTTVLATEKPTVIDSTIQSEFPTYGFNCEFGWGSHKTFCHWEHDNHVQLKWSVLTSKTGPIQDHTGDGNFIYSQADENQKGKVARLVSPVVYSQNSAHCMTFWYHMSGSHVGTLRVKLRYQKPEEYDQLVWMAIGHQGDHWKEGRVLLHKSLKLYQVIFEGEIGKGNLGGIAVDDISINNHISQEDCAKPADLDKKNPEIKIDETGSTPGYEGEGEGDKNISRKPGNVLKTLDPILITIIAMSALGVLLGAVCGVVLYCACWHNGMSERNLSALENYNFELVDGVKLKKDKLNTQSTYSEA
Work on `CCCCC1CCC(C(=O)NC2CCS(=O)(=O)C2)CC1` (stereo not drawn) yielded an inhibition of 16.6%. In the case of `Cc1csc(NC(C)c2nc3cc(C(F)(F)F)ccc3n2CCOCCO)n1` (stereo not drawn), the inhibition is reported as 20%. In the case of `CCn1c(=O)c(C(=O)NCCNCCO)c(O)c2ccccc21`, the inhibition is reported as 26.5%. With `COc1cc(C(=O)OCC(=O)Nc2c(F)c(F)c(F)c(F)c2F)cc(OC)c1OC` the inhibition was 17.8%. `CCc1onc(C)c1C(=O)Nc1cc(C)ccc1OC` showed an inhibition of 95.6%. Work on `Cc1ccc(NC(=S)N2CCN(Cc3ccccc3)CC2)cc1` yielded an inhibition of -7.69%. Work on `CCCN(C(=O)Cn1c(C(F)(F)F)nc2ccccc21)C1CCS(=O)(=O)C1` (stereo not drawn) yielded an inhibition of 60.7%. For `O=C(CCn1c(=O)c2cccn2c2cccnc21)NCc1cccc(Cl)c1`, the inhibition was 5.81%. Compound `O=C(Nc1cccc(S(=O)(=O)N2CCCCC2)c1)c1ccc([N+](=O)[O-])o1` has an inhibition of 52.5%. `Cc1ccc(C(=O)N/C(=C\c2sccc2C)C(=O)NCc2ccco2)cc1` was tested, and the inhibition was 53.9%. Work on `C=C1CCN(C(C(=O)OC)C(C)C)S(=O)(=O)c2ccc(F)cc21` (stereo not drawn) yielded an inhibition of 68%. `CCOC(=O)c1ccc2[nH]c(C)c(C)c2c1` showed an inhibition of -0.673%. Work on `N#CC(C#N)=Cc1cc2ccccc2nc1N1CCCCC1` yielded an inhibition of -3.26%. `COC(=O)C1=C(C)NC(C)=C(C(=O)OC)C1C(=O)OC(C)C(=O)c1ccccc1` (stereo not drawn) showed an inhibition of 12.9%. With `Cc1ccccc1-n1ncc2c1CC(C)(C)CC2NC(=O)c1ccncc1` (stereo not drawn) the inhibition was 28.1%. With `CCOC(=O)N1CCN(C(=O)c2cc3n(n2)C(C(F)(F)F)CC(c2ccc4c(c2)OCO4)N3)CC1` (stereo not drawn) the inhibition was 30.7%. With `CCCN=C1N/C(=C\c2ccco2)C(=O)N1c1ccccc1` the inhibition was 3.93%. `CCOC(=O)C[C@H]1c2cc(C(F)(F)F)ccc2S(=O)(=O)N1Cc1ccccc1` was tested, and the inhibition was 59.5%. Compound `Oc1ccccc1-c1ccn[nH]1` has an inhibition of 32%. `CC(=O)Nc1ccc(Oc2cc(C#N)c(C#N)cc2N2CCOCC2)cc1` showed an inhibition of 10.4%. For `O=C(O/N=C1/CCSc2ccccc21)c1ccccc1`, the inhibition was 17.1%. With `Cc1ccc(NNS(=O)(=O)c2ccc(C)cc2)cc1` the inhibition was 16.2%. For `Cc1csc(NC(C)c2nc3cc(C(F)(F)F)ccc3n2CCCO)n1` (stereo not drawn), the inhibition was 89.7%. In the case of `CCC1=C(OC(=O)N(CC)CC)N2C(=O)OC(=NCC(=O)OC)[C@]2(C)[C@H]2C1=CC[C@H]1C(=O)N(CC)C(=O)[C@H]12`, the inhibition is reported as 11.6%. Work on `CCOC(=O)c1ccc(NC(=O)CN2CCc3ccccc3C2)cc1` yielded an inhibition of 1.94%. With `C=C(C)C1CC=C(C)/C(=N\NC(=O)CNc2ccccc2OC)C1` (stereo not drawn) the inhibition was -8.81%. `CC1(c2ccccc2)CC(C)(C)n2c(O)c(C3=NC(=S)NC3=O)c3cccc1c32` (stereo not drawn) gave an inhibition of 12.3%. `Cc1onc(-c2ccccc2)c1C(=O)N1CCCC1` was tested, and the inhibition was 31.9%. Work on `Cc1cccc(CN2CCN(C3CN(Cc4cn(Cc5cccc(Cl)c5)nn4)S(=O)(=O)C3)CC2)c1` (stereo not drawn) yielded an inhibition of 33.2%. Work on `NC(=O)CC[C@H](NC(=O)c1ccc(F)cc1)C(=O)N1CCN(Cc2ccc3c(c2)OCO3)CC1` yielded an inhibition of 28.6%. `Cn1cccc1C1Nc2ccccc2NC2=C1C(=O)CC(C)(C)C2` (stereo not drawn) gave an inhibition of 12.9%. Work on `Nc1ncnc2[nH]c(=S)[nH]c12` yielded an inhibition of -4.05%. In the case of `COc1ccc(-c2csc(Nc3cccnc3)n2)cc1`, the inhibition is reported as 47.6%. `Cc1ccc(NC(=O)c2ccc3c(c2)OCCO3)cc1S(=O)(=O)Nc1cccc(Cl)c1` gave an inhibition of 4.91%. In the case of `CC(C)NC(=O)c1c(CSc2ccccc2)noc1C(=O)NCc1ccccc1`, the inhibition is reported as 49%. `O=C(Cn1ccc(NC(=O)OCc2ccccc2)nc1=O)NCCCn1ccnc1` showed an inhibition of 48.6%. Work on `Cc1ccc2cc(CN(c3ccccc3C)S(=O)(=O)c3ccccc3)c(=O)[nH]c2c1` yielded an inhibition of 41.9%. `c1ccc2c(c1)CCCN2Cc1nnnn1CC1CCCO1` (stereo not drawn) was tested, and the inhibition was 48.9%.
